Screening data from PubChem BioAssay.
TGFb SMAD3 inh: qHTS for Inhibitors of TGF-b; HepG2 CAGA-GFP TGF-b/SMAD3 reporter, GFP fluorescence, 18 h; TGF-beta stimulated, 500 pg/mL final; Potency, µM (highest dose often 46.1 µM), inactives show at the highest dose activity, negative = inhibition, hits mostly inhibitors; hit rate 1.2% among 410,000; AID 588855, 2011; further: potency means the concentration at half of the fitted maximal effect; on the % scale 0 is the no-effect control and ±100 the full control effect; nearly all actives have a fitted effect of over 65% in size
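Inhibition of TGF-beta-driven CAGA-GFP reporter expression in HEPG2 cells is measured by cellular GFP fluorescence after 18 h stimulation with 500 pg/mL recombinant TGF-beta in 1% FBS medium at 37 degrees C.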
ATXN2 expr inh: Primary qHTS for Inhibitors of ATXN expression | HEK-293 ATXN2-luciferase reporter, luminescence, 24 h | Potency, µM (highest dose often 57 µM), for the others: at the top dose activity change, negative = inhibition, actives largely listed as inhibitors | hit rate 0.72% among 360,000; further: potency means the concentration at half of the fitted maximal effect; on the % scale 0 is the no-effect control and ±100 the full control effect; nearly all actives have a fitted effect of over 55% in size
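qHTS (up to 57 uM final) was run with 24 h compound exposure of reporter cells at 37 °C. Each well was multiplexed: SteadyGlo luminescence measured ATXN2-luciferase expression after a fluorogenic Gly-Phe-AFC viability readout (25 uM final).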
ATXN viability: Viability Counterscreen for Primary qHTS for Inhibitors of ATXN expression; S2 cells (HEK-293 line with an ATXN2-luciferase reporter) viability, CellTiter-Fluor protease fluorescence, 24 h; AID 651635, 2014; hit rate 0.49% among 400,000; Potency, µM (titrated, usually from 56.7 µM), actives largely listed as cytotoxic; further: potency means the concentration at half of the fitted maximal effect; nearly all actives have a fitted effect of over 40% in size
HepG2 viability: qHTS for Inhibitors of TGF-b: Cytotox Counterscreen; HepG2 CAGA-GFP viability, ATP luminescence, 18 h; Potency, µM (series often up to 46.1 µM), for the others: at the highest dose activity change, negative = cytotoxicity, usual class: cytotoxic; hit rate 0.76% among 410,000; AID 588856, 2011; further: potency means the concentration at half of the fitted maximal effect
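HepG2 CAGA-GFP cells (1000/well, DMEM with 1% FBS) received compound, then TGF-beta at 500 pg/mL final, and were incubated 18 hours at 37 degrees C. Viability was read by CellTiter-Glo luminescence. Media-only wells were set as complete cell-killing and DMSO as no toxicity.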
IL1B secr inh: qHTS for Inhibitors of Inflammasome Signaling: IL-1-beta AlphaLISA Primary Screen | THP-1 LPS/ATP IL-1B secretion, AlphaLISA, 16 h; active compounds read low | activity change, % at 57.5 µM | hit rate 4.7% among 360,000; in the data active means activity change below about -50%; inconclusive means mostly about -30% to -49%; further: on the % scale 0 is the no-effect control and ±100 the full control effect
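THP-1 cells pretreated 1 hr with compounds (up to 57.5 uM final), then stimulated with LPS (250 ng/mL final) plus ATP (1.25 mM final); secreted IL-1B measured by AlphaLISA after 16 hr, decreased signal indicating inhibition.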
Numbers without * were called inactive. Most compounds without a hit are left out; they make up all but 5.7% or so of the library. Unless noted, the call rests on the fitted dose curve; in most records, active means well fitted curve in the direction sought with a large enough effect; inconclusive means small, poorly fitted or top-dose-only effect, or another doubt; inactive means no such curve, though single readings can be large; an effect the other way counts as inactive or inconclusive.

Screening O=C(Nc1ccccc1)N(Cc1cccs1)c1ccc(F)cc1 returned TGFb SMAD3 inh -11.2% and HepG2 viability 5.0%.
`CCOc1nc(C)ccc1-c1noc(-c2ccccn2)n1` gave TGFb SMAD3 inh -4.7%, ATXN2 expr inh 7.8%, ATXN viability inactive, HepG2 viability -3.8% and IL1B secr inh -51.2*.
For Cc1cc(C)nc(Nc2nc(C(N)Cc3ccc(C(F)(F)F)cc3)cs2)n1 (stereo unspecified) the results were TGFb SMAD3 inh inconclusive, ATXN2 expr inh -20.6%, ATXN viability inconclusive, HepG2 viability 22.4µM* and IL1B secr inh -81.0*.
COc1ccc(NC(=O)c2ccc3c(c2)CCN3S(=O)(=O)c2ccccc2)cc1 was read as TGFb SMAD3 inh 0.8%, ATXN2 expr inh -17.0%, ATXN viability inactive, HepG2 viability -14.8% and IL1B secr inh -56.1*.
Screening CC(C)C[C@H]1CNC(=S)N1CC1CCN(CCC23CC4CC(CC(C4)C2)C3)CC1 returned TGFb SMAD3 inh inconclusive, ATXN2 expr inh -10.7%, ATXN viability inconclusive, HepG2 viability -6.0% and IL1B secr inh -50.1*.
Cc1cc2nc(Sc3c([N+](=O)[O-])nc(C)n3Cc3ccccc3)[nH]c2cc1C was read as TGFb SMAD3 inh -20.4%, ATXN2 expr inh -19.3%, ATXN viability inconclusive, HepG2 viability -11.3% and IL1B secr inh -97.6*.
Screening NC(N)=N/N=C/c1cccc(Cl)c1Cl returned TGFb SMAD3 inh -15.6%, ATXN2 expr inh -27.8%, ATXN viability inactive, HepG2 viability -20.4% and IL1B secr inh -101.5*.
`CCN1CCc2c(sc(NC(=O)c3ccc(C(=O)c4ccccc4)cc3)c2C(N)=O)C1` gave TGFb SMAD3 inh inconclusive, ATXN2 expr inh -37.3%, ATXN viability inactive, HepG2 viability -36.7% and IL1B secr inh -72.1*.
Cc1ccc(C(=O)N2CCCC(C(=O)c3ccc(Cl)cc3C)C2)cn1 (stereo unspecified) was read as TGFb SMAD3 inh -2.1%, ATXN2 expr inh -8.8%, ATXN viability inactive, HepG2 viability -26.9% and IL1B secr inh 1.4.
Screening CC(=O)Nc1cccc(NC(=O)/C=C/c2ccc(S(=O)(=O)N3CCOCC3)cc2)c1 returned TGFb SMAD3 inh -12.8%, ATXN2 expr inh -4.4%, ATXN viability inactive, HepG2 viability -14.4% and IL1B secr inh inconclusive.
For O=C(Nc1ccc(Br)c2ccccc12)c1ccc2ccccc2c1O the results were TGFb SMAD3 inh inconclusive, ATXN viability inactive, HepG2 viability 2.0% and IL1B secr inh -50.8*.
Cc1ccc(CNC(=O)c2cccn2-c2nnc(N3CCCC3)s2)cc1 was read as TGFb SMAD3 inh inconclusive and HepG2 viability -32.1%.
`Cc1nn(-c2ccccc2)c(N)c1N=Nc1ccccc1` gave TGFb SMAD3 inh -25.4%, ATXN2 expr inh 162.6%, ATXN viability inconclusive, HepG2 viability -27.0% and IL1B secr inh -68.3*.
Screening CCOC(=O)COc1ccc(S(=O)(=O)c2ccc(OCC(=O)OCC)cc2)cc1 returned TGFb SMAD3 inh -4.4%, ATXN2 expr inh 5.2%, ATXN viability inactive, HepG2 viability 12.6µM* and IL1B secr inh -92.0*.
Cc1ccc(C(NC(=O)C2CCN(CCOc3ccccc3)CC2)c2ccccn2)cc1 (stereo unspecified) was read as TGFb SMAD3 inh -2.5%, ATXN2 expr inh -0.4%, ATXN viability inactive, HepG2 viability -19.7% and IL1B secr inh -54.8*.
Screening CC(=O)c1ccc(NC(=O)Nc2nnc(N3CCCC(C)C3)s2)cc1 (stereo unspecified) returned TGFb SMAD3 inh 2.0%, ATXN2 expr inh 4.4%, ATXN viability inactive and HepG2 viability -4.9%.
Screening CCOc1nc(C)ccc1-c1noc(-c2ccco2)n1 returned TGFb SMAD3 inh -7.0%, ATXN2 expr inh 24.7%, ATXN viability inactive, HepG2 viability -3.6% and IL1B secr inh -13.5.
Screening CCCCn1c(/N=C/c2c[nH]c3ccccc23)nc2ccccc21 returned TGFb SMAD3 inh inconclusive, ATXN2 expr inh 0.0%, ATXN viability inconclusive, HepG2 viability -94.4% and IL1B secr inh -52.0*.
CCOc1ccc(C(=O)N2CCN(c3cccc(Cl)c3)CC2)cc1 was read as TGFb SMAD3 inh inconclusive, ATXN viability inactive, HepG2 viability -48.1% and IL1B secr inh -15.5.
Screening CCc1ccc(NC(=S)N2CCN(S(=O)(=O)c3ccccc3)CC2)cc1 returned TGFb SMAD3 inh 0.0%, ATXN2 expr inh -4.9%, ATXN viability inactive, HepG2 viability -5.1% and IL1B secr inh -16.5.
`Cc1ccc(-n2cccc2C(=S)N=P(N(C)C)(N(C)C)N(C)C)cc1` gave TGFb SMAD3 inh inconclusive, ATXN2 expr inh inconclusive, ATXN viability inconclusive, HepG2 viability -61.8% and IL1B secr inh -59.2*.
Screening CNC[C@@H]1CC[C@@H](N)[C@@H](O[C@H]2[C@H](O)[C@@H](O[C@H]3OC[C@](C)(O)[C@H](NC)[C@H]3O)[C@H](N)C[C@@H]2N)O1 returned ATXN viability inactive.
`CCOCCCNC(=O)c1cnc2sc(N3CCCCCC3)nn2c1=O` gave TGFb SMAD3 inh 0.0% and HepG2 viability 2.5%.
`O=C(CSc1nnc(-c2ccco2)c(-c2ccco2)n1)Nc1ccccc1` gave TGFb SMAD3 inh -18.5%, ATXN2 expr inh -16.9%, ATXN viability inactive, HepG2 viability 7.1% and IL1B secr inh -57.5*.
For COc1cc(OC)cc(C(=O)Nc2ccc3nc4c(c(Nc5ccc(OC)c(OC)c5)c3c2)CCCC4)c1 the results were TGFb SMAD3 inh 12.6µM*, ATXN2 expr inh 20µM*, ATXN viability 28.2µM* and HepG2 viability 15.8µM*.
COc1ccc(Cl)cc1NC(=O)Cn1c(=O)n2nc(-c3ccccc3)nc2c2ccccc21 was read as TGFb SMAD3 inh -40.8% and HepG2 viability -24.1%.
Screening CC(C)(C)NCC(=Cc1ccccc1)C(=O)c1ccccc1 returned TGFb SMAD3 inh 8.91µM*, ATXN2 expr inh 8.44µM*, ATXN viability 10.6µM*, HepG2 viability -100.0% and IL1B secr inh -101.7*.
Screening CN1[C@@H]2CC[C@H]1CC(NC(=O)n1c(=O)[nH]c3ccccc31)C2 (stereo partly specified) returned ATXN2 expr inh -14.8% and ATXN viability inconclusive.
For CCOC(=O)COc1ccc(S(=O)(=O)N2CCN(C(=O)OCC)CC2)cc1 the results were TGFb SMAD3 inh inconclusive, ATXN2 expr inh 1.5%, ATXN viability inactive, HepG2 viability 6.6% and IL1B secr inh 26.8.
Screening CN(Cc1cc(Cl)cc(Cl)c1O)Cc1c(O)ccc2ccccc12 returned TGFb SMAD3 inh inconclusive, ATXN2 expr inh -20.5%, ATXN viability inactive, HepG2 viability -48.3% and IL1B secr inh -96.1*.
Screening Oc1ccccc1C(Nc1nccs1)c1ccc2cccnc2c1O (stereo unspecified) returned TGFb SMAD3 inh inconclusive, ATXN2 expr inh 7.08µM*, ATXN viability inactive, HepG2 viability -16.7% and IL1B secr inh 68.1.
